Assay results reported in PubChem BioAssay (NCATS).
“And” between values parts separate entries of the source, which are not always exact repeats. Identical values can stand only once. A number with no mark means an inactive call. Records with an inconclusive call do not appear. Where a call stands in place of a potency, no number is given. The source made the active and inactive calls. Calls follow the shape of the dose curve; as a rule, active = well fitted curve in the direction sought with a large enough effect; inconclusive = small, poorly fitted or top-dose-only effect, or another doubt; inactive = no such curve, though single readings can be large; an effect the other way counts as inactive or inconclusive. Where a SMILES comes first, the peptide text is derived from it. [ ]: non-standard residue; d: D form. The star is where a group is joined. AFC = O=c1cc(C(F)(F)F)c2ccc(N*)cc2o1; 2Abz = Nc1ccccc1C(=O)O

Tests used:
[1] = target: Glutathione peroxidase 1 (Homo sapiens) (UniProt P07203); assay: Primary qHTS Assay for Inhibitors of Recombinant Selenoprotein Glutathione Peroxidase 1 (GPX1) (AID 1845191); also: nearly all actives have a fitted effect of over 65% in size; also: potency is read from the fitted curve at half-maximal effect
Sequence of Glutathione peroxidase 1 (Homo sapiens) (P07203 whole entry, looked up): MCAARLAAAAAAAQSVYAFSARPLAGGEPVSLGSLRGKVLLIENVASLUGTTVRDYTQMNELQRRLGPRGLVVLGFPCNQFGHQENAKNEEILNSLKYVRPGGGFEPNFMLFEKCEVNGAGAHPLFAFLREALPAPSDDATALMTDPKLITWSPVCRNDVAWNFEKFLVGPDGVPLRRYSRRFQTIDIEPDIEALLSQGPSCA
Outline: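 Recombinant GPX1 (10 nM final) was preincubated with compound for 30 min at room temperature, then reacted with 1 mM GSH, 0.5 mM CHP, 0.5 mM NADPH and 100 nM glutathione reductase; NADPH fluorescence (340/450 nm) was read at 0 and 15 min.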

[2] = target: Phospholipid hydroperoxide glutathione peroxidase GPX4 (Homo sapiens) (UniProt P36969); assay: Primary qHTS Assay for Inhibitors of Recombinant Selenoprotein Glutathione Peroxidase 4 (GPX4) (AID 1845192); also: nearly all actives have a fitted effect of over 65% in size; also: potency is read from the fitted curve at half-maximal effect; as to activity change, negative = inhibition: series mostly up to about 50 µM
Sequence of Phospholipid hydroperoxide glutathione peroxidase GPX4 (Homo sapiens) (P36969 whole entry, looked up): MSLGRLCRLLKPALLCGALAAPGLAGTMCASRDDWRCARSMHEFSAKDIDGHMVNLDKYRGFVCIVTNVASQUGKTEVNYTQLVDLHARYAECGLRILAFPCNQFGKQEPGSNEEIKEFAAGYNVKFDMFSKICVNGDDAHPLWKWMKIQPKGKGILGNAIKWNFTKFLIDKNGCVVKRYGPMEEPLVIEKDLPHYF
Outline: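 GR-coupled readout: 100 nM GR, 1 mM GSH, 0.5 mM NADPH; NADPH fluorescence (ex 340/em 450 nm) read at t=0 and after 15 min RT. GPX4 200 nM, preincubated 30 min with compound; substrate 0.5 mM CHP.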

[3] = target: Luciferin 4-monooxygenase (Photinus pyralis) (UniProt P08659); assay: Primary firefly luciferase (FLuc) qHTS assay for identification of artifact compounds. (AID 1845220); also: nearly all actives have a fitted effect of over 60% in size; as to activity change, negative = inhibition: series mostly up to about 54 µM
Outline: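 Reaction readout was CCD-imaged luminescence, taken 5 min after adding 10 nM purified firefly enzyme to compound-treated wells holding 10 uM luciferin and ATP in pH 7.6 buffer.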

[4] = Primary fluorescence-based thiol-reactive (MSTI) qHTS assay for identification of artifact compounds. (AID 1845221); also: nearly all actives have a fitted effect of over 65% in size; also: potency is read from the fitted curve at half-maximal effect;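 as to activity change, negative = thiol reactive: series mostly up to about 54 µM; thiol-reactive compounds lower the probe fluorescence signal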
Outline: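 Compounds were incubated 1 h at room temperature in the dark with the MSTI probe (4 uM) in PBS pH 7.4, 2% DMSO. Signals were normalized between Acetyl-MSTI and MSTI.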

[5] = test system: Nanoluciferase (engineered Oplophorus gracilirostris luciferase); assay: Primary Nanoluciferase (NLuc) qHTS assay for identification of artifact compounds. (AID 1845222);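 also: NLuc secreted into diluted conditioned medium of S16 cells; series mostly up to about 54 µM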
Outline: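 Concentration-response data were obtained by luminescence after 5 min with Nano-Glo substrate at 1:100. The enzyme was diluted S16 NLuc-expressing cell medium, preincubated with compound for 15 min at RT. Curves were fitted with a 4-parameter Hill model.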

[6] = Primary redox qHTS assay for identification of artifact compounds. (AID 1845223)
Outline: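 Amplex Red (25 uM) and HRP (250 mU/mL) in HBSS, with compounds for 15 min, then 250 uM DTT for 30 min, room temperature, dark. Fluorescence 525/598 nm read; normalized to DMSO and 10 uM DA3003; Hill fit.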

Row | Structure (SMILES) | Potency [1] | Potency [2] | Potency [3] | Potency [4] | Potency [5] | Potency [6] | outcome [1] | activity change, negative = inhibition [2] | outcome [3] | activity change, negative = thiol reactive [4] | activity, negative = inhibition [5] | redox activity (% of DA3003) [6]
1 | C=C1CC2[C@]3(C)C(=C(O)C(=O)[C@@]2(C)[C@]2(C(=O)OC)C(=O)C(C)OC(=O)[C@@]12C)C(C)(C)C(=O)CC3O (some centres undefined) | inactive | inactive | inactive | inactive | inactive | inactive | – | – | – | – | – | –
2 | COc1cc(/C=C/C(=O)OC2[C@H](O)CC(O)(C(=O)O)C[C@H]2O)ccc1O (some centres undefined) | inactive | inactive | inactive | inactive | inactive | inactive | – | – | – | – | – | –
3 | CC(=O)N[C@@H](CC(C)C)C(=O)N[C@@H](CCC(=O)O)C(=O)N[C@@H](CCC(=O)O)C(=O)N[C@@H](CC(=O)O)C(=O)Nc1ccc2c(C(F)(F)F)cc(=O)oc2c1 (Ac-LEED-{AFC}) | 22.7 µM (active) | 20.2 µM (active) | inactive | inactive | inactive | inactive | – | – | – | – | – | –
4 | COc1c(C)c(OCC=C(C)C)cc2c1C(=O)NC2=O | inactive | inactive | inactive | inactive | inactive | inactive | – | – | – | – | – | –
5 | O=C(NCc1ccc(OC(F)(F)F)cc1)C1c2ccccc2C(=O)N1C1CCOCC1 (centres undefined) | inactive | inactive | inactive | inactive | inactive | inactive | – | – | – | – | – | –
6 | C[C@@H]1O[C@@H](O[C@H]2[C@H](OC(=O)[C@]34CCC(C)(C)C[C@H]3C3=CCC5[C@@]6(C)C[C@H](O)[C@H](O[C@@H]7O[C@H](CO[C@@H]8OC[C@H](O)[C@H](O)[C@H]8O)[C@@H](O)[C@H](O)[C@H]7O)C(C)(C)C6CC[C@@]5(C)[C@]3(C)C[C@H]4O)OC[C@@H](O)[C@@H]2O)[C@H](O)[C@H](O[C@@H]2OC[C@](O)(CO)[C@H]2O)[C@H]1O[C@@H]1OC[C@H](O)[C@H](O[C@@H]2OC[C@@H](O)[C@H](O)[C@H]2O)[C@H]1O (some centres undefined) | – | – | – | – | – | – | inactive [at 9.52 µM] | -0.436% [at 9.73 µM] | inactive [at 11.6 µM] | 452% [at 11.5 µM] | 3.55% [at 11.6 µM] | 10.3% [at 11.5 µM]
7 | C[C@@H]1CC[C@]2(C)C(C[C@@H](O)[C@H](O)[C@]23CO3)[C@@]1(C)CCc1ccoc1 (some centres undefined) | inactive | inactive | inactive | inactive | inactive | inactive | – | – | – | – | – | –
8 | O=C(O)c1n[nH]c2c1C[C@H]1C[C@@H]21 | inactive | inactive | inactive | inactive | inactive | inactive | – | – | – | – | – | –
9 | C=C1CC2C3(C)C(OC(C)=O)CC(=O)OC(C)(C)C3C(O)C(OC(C)=O)C2(C)C2C(=O)OC(C)C(=O)C12C (centres undefined) | inactive | inactive | inactive | inactive | inactive | inactive | – | – | – | – | – | –
10 | CC1(CO)CC2C(O)C(=O)C3(CO)CC3(C)C2C1 (centres undefined) | inactive | inactive | inactive | inactive | inactive | inactive | – | – | – | – | – | –
11 | C=C1C(=O)O[C@H]2[C@H]1[C@@H](OC(=O)C(C)CO)C[C@@]1(C)[C@H](O)CCC(=O)[C@H]21 (some centres undefined) | inactive | inactive | inactive | inactive | inactive | inactive | – | – | – | – | – | –
12 | C[C@@H]1O[C@@H](OC[C@H]2O[C@@H](OCC3CCC4CC3C4(C)C)[C@H](O)[C@@H](O)[C@@H]2O)[C@H](O)[C@H](O)[C@H]1O (some centres undefined) | inactive | inactive | inactive | 11.6 µM (active) | inactive | inactive | – | – | – | – | – | –
13 | COC1CC(=O)CCC(C)OC(=O)CC1O (centres undefined) | inactive | inactive | inactive | inactive | inactive | inactive | – | – | – | – | – | –
14 | COC1(CC(C)C)NC(=O)C(O)(Cc2ccccc2)NC1=O (centres undefined) | inactive | inactive | inactive | inactive | inactive | inactive | – | – | – | – | – | –
15 | CCC(C)C1NC(=O)C2CCCN2C(=O)C(C(C)C)NC(=O)c2ccccc2NC(=O)C(Cc2ccc(O)cc2)NC(=O)C(C)NC(=O)C(C(C)O)NC1=O (centres undefined) (cyclo([2Abz]VPITAY); configuration not given here) | inactive | inactive | inactive | inactive | inactive | inactive | – | – | – | – | – | –
16 | CO/N=C(/C(=O)N[C@@H]1C(=O)N2C(C(=O)O)=C(CSC(=O)c3ccco3)CS[C@H]12)c1csc(N)n1 | 8.06 µM (active) and 7.18 µM (active) | 7.08 µM (active) | inactive | inactive | inactive | inactive | – | – | – | – | – | –
17 | CC1CCC2C(C)(C)C(O)CCC2(C)C12Cc1c(O)cc3c(c1O2)C(N)=NC3 (centres undefined) | inactive | inactive | inactive | inactive | inactive | inactive | – | – | – | – | – | –
18 | CC1CCC2(NC1)OC1C(=O)C3C4CCC5CC(O[C@@H]6O[C@H](CO)[C@@H](O)[C@H](O)[C@H]6O[C@@H]6O[C@@H](C)[C@H](O)[C@@H](O)[C@H]6O)CCC5(C)C4CCC3(C)C1C2C (some centres undefined) | inactive | inactive | inactive | inactive | inactive | inactive | – | – | – | – | – | –
19 | COc1cc(C)c(C(=O)O[C@H]2[C@@H](O)[C@H](n3ccc(=O)[nH]c3=O)O[C@@H]2CO)c(OC)c1 | inactive | inactive | inactive | inactive | inactive | inactive | – | – | – | – | – | –
